For four molecules, composite z-score and z-score results are on record in PubChem BioAssay.

Several values for one entry are separate records, joined by “and”; a condition that tells them apart may be missing. Equal values may be shown once. Activity calls are given as the source filed them. Unless noted, the rule behind the calls is not given here.

Test [1] in a line: compounds binding Alexa647 anti-His antibody – biochemical, small-molecule microarray, 635 nm fluorescence, artefact control for SMM control protein annotation, primary screen (AID 1128).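 Note: score merges feature fluorescence with signal-to-noise for each printed compound spot.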 Particulars: higher = more signal.
Test [2] relates to Human papillomavirus type 1a E7 protein (residues 1-88). As to the kind of experiment: HPV1a E7 small-molecule binders, primary screen, biochemical, small-molecule microarray, residues 1-88, 635 nm (AID 1129). Particulars: small-molecule microarray binding, fluorescence 635 nm; higher = more signal.
Test [3] addresses Focal adhesion kinase 1 (Homo sapiens) (UniProt Q05397). The test can be described thus: PTK2 protein binding on printed compound slides – biochemical, small-molecule microarray, 635/667 nm fluorescence, BSA, DTT, primary screen (AID 1130).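 Note: composite of spot emission at 667 nm and signal to noise over triplicate slides.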 Conditions: 635 nm fluorescence, higher = more signal.
In test [4] the test system is Fibrinogen (Alexa647-labelled). The test can be described thus: Alexa647-fibrinogen binding to printed small molecules – biochemical, small-molecule microarray, 635/667 nm fluorescence, artefact control for SMM control-protein annotation, profiling panel (AID 1131).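 Note: z-score merges 667 nm fluorescence with per-spot signal-to-noise over triplicate slides.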 Particulars: fibrinogen-A647 binding fluorescence, higher = more signal.
The target in test [5] is Follistatin (Homo sapiens) (UniProt P19883). As to the kind of experiment: FST protein binding to printed compounds – biochemical, small-molecule microarray, 635/667 nm fluorescence, primary screen (AID 1132). Conditions: 635 nm fluorescence, higher = more signal.
Sequence of Follistatin (Homo sapiens) (P19883 whole entry, looked up): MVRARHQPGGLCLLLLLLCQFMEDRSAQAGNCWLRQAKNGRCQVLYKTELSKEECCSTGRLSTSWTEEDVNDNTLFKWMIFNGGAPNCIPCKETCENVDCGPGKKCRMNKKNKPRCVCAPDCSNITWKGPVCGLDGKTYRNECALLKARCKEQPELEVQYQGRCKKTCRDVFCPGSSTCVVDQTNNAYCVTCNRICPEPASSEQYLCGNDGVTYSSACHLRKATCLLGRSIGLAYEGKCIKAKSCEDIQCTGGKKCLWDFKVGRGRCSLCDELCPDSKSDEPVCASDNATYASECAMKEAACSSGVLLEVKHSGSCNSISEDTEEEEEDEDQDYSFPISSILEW
Test [6] addresses Fibroblast growth factor 2 (Homo sapiens) (UniProt P09038). As to the kind of experiment: basic fibroblast growth factor binding to printed compounds – biochemical, small-molecule microarray, 635/667 nm fluorescence, primary screen (AID 1133). Particulars: FGF2, fluorescence 635/667, higher = more signal.
The nature of test [7]: JC-1 mitochondrial potential readout, lung cancer cells – cell-based, A549, JC-1 fluorescence, basal, 24 h, 100 nL, profiling panel (AID 1138).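 Note: A549 lung adenocarcinoma cells under basal conditions with no added stimulus; test concentration not given here.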 Particulars: higher = more signal.
Another test deals with Lefty1. As to the kind of experiment: Lefty1 protein binding to printed compounds – biochemical, small-molecule microarray, 635/667 nm fluorescence, primary screen (AID 1139). Conditions: fluorescence 635/667, higher = more signal.
In test [8] the test system is wheat germ agglutinin (Triticum aestivum), Alexa647-labelled. The test can be described thus: Alexa647-WGA lectin binding to printed small molecules – biochemical, small-molecule microarray, 635/667 nm fluorescence, artefact control for SMM control-protein annotation, profiling panel (AID 1140).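 Note: score merges 667 nm feature emission with signal to noise over triplicate slides.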 Conditions: WGA-A647 binding, 635 nm fluorescence, higher = more signal.
The target of test [9] is Luciferin 4-monooxygenase (Photinus pyralis) (UniProt P08659). As to the kind of experiment: inhibition of purified Photinus pyralis luciferase – biochemical, luminescence, purified enzyme, 2006 set, primary screen (AID 1141).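 Note: cell-free assay with purified firefly luciferase at 100 ng per well in PBS; test concentration not given here.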 Conditions: purified firefly luciferase, SteadyGlo luminescence, 30 min; higher = more signal, called active from +8 up or from −8 down.
Sequence of Luciferin 4-monooxygenase (Photinus pyralis) (P08659 whole entry, looked up): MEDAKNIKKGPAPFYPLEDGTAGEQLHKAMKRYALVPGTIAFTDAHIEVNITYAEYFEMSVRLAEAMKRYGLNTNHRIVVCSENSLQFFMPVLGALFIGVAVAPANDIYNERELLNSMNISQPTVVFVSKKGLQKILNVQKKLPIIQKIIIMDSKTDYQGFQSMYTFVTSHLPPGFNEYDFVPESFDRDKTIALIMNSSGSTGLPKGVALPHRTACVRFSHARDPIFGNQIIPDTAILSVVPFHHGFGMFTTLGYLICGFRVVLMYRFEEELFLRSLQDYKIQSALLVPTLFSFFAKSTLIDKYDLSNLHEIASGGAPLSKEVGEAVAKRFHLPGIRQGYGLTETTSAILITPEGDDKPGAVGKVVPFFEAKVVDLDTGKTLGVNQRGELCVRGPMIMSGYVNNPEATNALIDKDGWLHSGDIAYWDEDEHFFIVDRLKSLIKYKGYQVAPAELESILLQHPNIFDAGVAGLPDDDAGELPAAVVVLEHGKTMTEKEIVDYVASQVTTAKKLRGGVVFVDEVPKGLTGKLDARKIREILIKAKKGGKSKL
Test [10] has as its system Wnt5a (protein binding on small-molecule microarray). The test can be described thus: small molecules binding Wnt5a protein – biophysical, small-molecule microarray, 635/667 nm fluorescence, primary screen (AID 1142).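 Note: fluorescence read at 667 nm with signal to noise per printed feature.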 Particulars: 635 nm fluorescence, higher = more signal.
The nature of test [11]: ATP-based viability of Huh7 replicon cells – cell-based, CellTiter-Glo luminescence, basal, 48 h, cytotoxicity control for HCV replication inhibitor project, primary screen (AID 1143).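 Note: Huh7 hepatoma cells carrying a hepatitis C replication reporter with no stimulus; test concentration not given here.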 Particulars: higher = more signal, called active from +8 up or from −8 down. (A replicon is a self-replicating genome or part of one, used to study replication in cells.)
A short description of test [12]: Pseudomonas biofilm growth suppression – PAO1 strain, BacTiter-Glo luminescence, LB-PBS, primary screen (AID 1144). Conditions: P. aeruginosa PAO1 biofilm, 12 h, higher = more signal.
Test [13] in a line: basal CRE-LacZ reporter activity in PC12 – cell-based, unstimulated, primary screen (AID 1145). Conditions: no forskolin, luminescence, 4.5 h, higher = more signal, called active from +8 up or from −8 down.
The nature of test [14]: forskolin-driven CRE-LacZ activity in PC12 – cell-based, CRE-LacZ reporter, forskolin-stimulated, primary screen (AID 1146).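 Note: PC12 cells with 6xCRE LacZ reporter stimulated by forskolin 10 µM; beta-galactosidase reporter signal reflecting CREB driven transcription.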 Particulars: luminescence, 4.5 h, higher = more signal, called active from +8 up or from −8 down.
Test [15] addresses Streptavidin (Streptomyces avidinii) (UniProt P22629). As to the kind of experiment: compounds binding control protein streptavidin – biophysical, small-molecule microarray, 635/667 nm fluorescence, artefact control for SMM compound annotation, primary screen (AID 1147).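 Note: signal reflects streptavidin binding to arrayed compounds as a control protein.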 Conditions: higher = more signal.
Test [16] is described as follows: probe aInhba binding on compound microarray – biochemical, small-molecule microarray, 635/667 nm fluorescence, primary screen (AID 1148).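 Note: score merges 667nm spot fluorescence with signal-to-noise for antibody binding to printed compounds.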 Particulars: higher = more signal.
The target in test [17] is Torsin-1A (Homo sapiens) (UniProt O14656). The test can be described thus: TOR1A wild-type binding on microarray – cell lysate, small-molecule microarray, lysate, 635/667 nm, primary screen (AID 1149). Conditions: COS7 hTOR1A-WT lysate, 635 nm fluorescence, higher = more signal.
Sequence of Torsin-1A (Homo sapiens) (O14656 whole entry, looked up): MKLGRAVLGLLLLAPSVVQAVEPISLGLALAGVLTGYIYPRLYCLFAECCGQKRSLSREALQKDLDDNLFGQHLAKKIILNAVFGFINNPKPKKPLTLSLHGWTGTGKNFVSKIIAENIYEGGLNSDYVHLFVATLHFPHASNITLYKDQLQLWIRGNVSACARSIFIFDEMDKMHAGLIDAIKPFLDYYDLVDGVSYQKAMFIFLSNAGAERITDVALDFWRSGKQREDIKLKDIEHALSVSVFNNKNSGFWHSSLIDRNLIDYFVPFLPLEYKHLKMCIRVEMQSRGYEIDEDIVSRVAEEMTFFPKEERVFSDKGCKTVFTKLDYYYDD
The target is the same in test [18]. The test can be described thus: torsin A mutant lysate binding on microarrays – cell lysate, small-molecule microarray, COS7 lysate, 635/667 nm fluorescence, primary screen (AID 1150).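 Note: score pools 667 nm emission and signal to noise measuring lysate protein binding.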 Conditions: COS7 hTOR1A mutant lysate, 635 nm fluorescence, higher = more signal.
The test system of test [19] is Sonic hedgehog protein (Shh). The test can be described thus: Sonic hedgehog microarray binding compounds – biochemical, small-molecule microarray, 635/667 nm fluorescence, primary screen (AID 1151).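 Note: Shh protein binding to compounds spotted on small-molecule microarray slides; score combines spot fluorescence intensity with signal-to-noise across triplicate slides.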 Particulars: 635 nm fluorescence, higher = more signal.

Sequence of Streptavidin (Streptomyces avidinii) (P22629 whole entry, looked up): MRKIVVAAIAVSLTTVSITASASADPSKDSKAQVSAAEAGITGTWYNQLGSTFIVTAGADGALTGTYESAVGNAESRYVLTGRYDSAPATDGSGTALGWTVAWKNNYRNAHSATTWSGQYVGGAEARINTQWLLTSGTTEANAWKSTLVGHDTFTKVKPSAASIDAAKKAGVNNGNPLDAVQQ
Sequence of Focal adhesion kinase 1 (Homo sapiens) (Q05397 whole entry, looked up): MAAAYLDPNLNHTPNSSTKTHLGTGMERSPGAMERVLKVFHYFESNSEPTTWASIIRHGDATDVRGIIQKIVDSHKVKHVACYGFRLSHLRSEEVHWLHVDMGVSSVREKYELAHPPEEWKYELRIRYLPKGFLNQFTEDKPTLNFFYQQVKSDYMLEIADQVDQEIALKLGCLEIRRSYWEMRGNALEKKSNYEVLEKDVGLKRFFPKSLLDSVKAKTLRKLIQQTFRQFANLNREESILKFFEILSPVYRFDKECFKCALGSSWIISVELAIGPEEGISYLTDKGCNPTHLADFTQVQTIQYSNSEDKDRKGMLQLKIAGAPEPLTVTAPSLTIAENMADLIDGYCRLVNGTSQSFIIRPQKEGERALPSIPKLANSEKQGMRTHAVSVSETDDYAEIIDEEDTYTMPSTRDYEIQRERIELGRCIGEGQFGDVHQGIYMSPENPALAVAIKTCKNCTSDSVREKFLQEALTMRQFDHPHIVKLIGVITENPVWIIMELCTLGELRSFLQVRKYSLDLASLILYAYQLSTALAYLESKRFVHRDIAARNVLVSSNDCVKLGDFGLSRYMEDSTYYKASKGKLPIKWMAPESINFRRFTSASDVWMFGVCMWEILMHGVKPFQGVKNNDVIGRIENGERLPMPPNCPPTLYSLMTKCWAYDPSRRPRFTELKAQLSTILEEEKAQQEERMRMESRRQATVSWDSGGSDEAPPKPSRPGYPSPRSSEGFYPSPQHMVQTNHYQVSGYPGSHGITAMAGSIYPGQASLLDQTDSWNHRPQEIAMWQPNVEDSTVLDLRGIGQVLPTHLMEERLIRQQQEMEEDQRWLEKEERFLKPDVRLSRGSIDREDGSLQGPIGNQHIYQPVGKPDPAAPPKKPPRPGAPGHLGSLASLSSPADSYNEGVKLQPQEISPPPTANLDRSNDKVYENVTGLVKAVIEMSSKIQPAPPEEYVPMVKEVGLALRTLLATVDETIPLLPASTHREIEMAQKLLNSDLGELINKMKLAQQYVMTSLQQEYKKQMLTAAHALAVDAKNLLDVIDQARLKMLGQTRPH
Sequence of Fibroblast growth factor 2 (Homo sapiens) (P09038 whole entry, looked up): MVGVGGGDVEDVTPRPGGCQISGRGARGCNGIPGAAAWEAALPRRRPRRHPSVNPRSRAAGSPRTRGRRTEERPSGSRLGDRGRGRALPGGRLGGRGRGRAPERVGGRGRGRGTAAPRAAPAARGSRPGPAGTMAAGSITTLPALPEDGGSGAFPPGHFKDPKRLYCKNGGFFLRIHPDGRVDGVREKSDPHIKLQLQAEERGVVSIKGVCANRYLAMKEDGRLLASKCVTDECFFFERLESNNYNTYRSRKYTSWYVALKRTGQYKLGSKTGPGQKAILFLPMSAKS

For the molecule `C=CCN(CCCCC)C(=O)C(c1cccs1)N(CCOCCO)C(=O)/C=C\C(=O)O` (stereo not given), the composite z-score was -0.635 and -0.348 in test [1]; -1.05 and -0.826 in test [2]; -0.759 and 0.926 in test [3]; -1.57 and -1.63 in test [4]; -2.22 and -1.47 in [5]; -1.77 and -1.79 in test [6]. For the same molecule, the composite z-score in the test with Lefty1 is -0.99 and -1.37; in test [8], -0.539 and 0.579; in test [10] it was -0.845 and -0.857; in test [15], -0.986 and -1.14; in test [16], -0.312 and -0.204; with Torsin-1A (Homo sapiens) [17] it was -2.06 and -2.03. The composite z-score with Torsin-1A (Homo sapiens) [18] was -1.74 and -2.07; in test [19], -0.556 and -0.586. The z-score in test [7] is 1.34 and 0.685; in test [9], -4.23 (inactive) and -3.13 (inactive); in test [11] it was -0.103 (inactive) and -0.0586 (inactive); in [12], -1 (inactive) and -1.11 (inactive); in test [13], -0.0778 (inactive) and -0.35 (inactive); in test [14], 0.941 (inactive) and -0.947 (inactive).

As to `CC(CO)N1C(=O)[C@@H]2C3C(=O)OCCC=C[C@H]3OC23C=CCN(Cc2ccccc2)C(=O)[C@@H]13` (stereo not given in full), the composite z-score was -0.814 and -1.05 in test [1]; -0.716 and -0.415 in test [2]; 0.275 and -0.855 in test [3]; -1.73 and -0.886 in test [4]; -0.972 and -1.08 in test [5]; -0.995 and -0.746 in [6]. The composite z-score in the test with Lefty1 is -1.17 and -0.88; in [8] it was -1.16 and -0.612; in test [10], -0.238 and -0.381; in [15], -0.422 and -0.768; in [16] it was -0.128 and -0.0762; in the test with Torsin-1A (Homo sapiens) [17] it was -0.773 and 0.447. Further, the composite z-score was 1.55 and 1.17 with Torsin-1A (Homo sapiens) [18]; -0.525 and 0.901 in test [19]. Further, the z-score was 0.739 and 0.735 in [7]; -0.965 (inactive) and -0.875 (inactive) in test [9]; -0.783 (inactive) and 0.124 (inactive) in [11]; 2.42 (inactive) and 0.328 (inactive) in [12]; 0.321 (inactive) and 0.195 (inactive) in test [13]; -0.937 (inactive) and -0.56 (inactive) in test [14].

For the molecule `CC(CO)N1C(=O)[C@@H]2C3C(=O)OCCC=C[C@H]3OC23C=CCN(C(C)(C)C)C(=O)[C@@H]13` (stereo not given in full), the composite z-score was -2.03 and 0.11 in [1]; -1.08 and -0.0333 in [2]; -0.0802 and -0.371 in test [3]; -1.65 and -0.445 in test [4]; -1.1 and -0.0304 in test [5]; -0.325 and -0.263 in [6]. The composite z-score in the test with Lefty1 was -1.08 and 0.542; in [8] it was -2.85 and 0.0101; in test [10] it was -0.221 and 0.386; in [15], -1.5 and -0.476; in [16], -0.206 and 0.188; in the test with Torsin-1A (Homo sapiens) [17] it was -0.0147 and 0.756. In addition, the composite z-score was -0.0948 and 0.346 with Torsin-1A (Homo sapiens) [18]; 0.0735 and 0.915 in [19]. The z-score is -0.619 and -0.394 in test [7]; -0.685 (inactive) and -0.146 (inactive) in test [9]; 1.18 (inactive) and -0.0534 (inactive) in test [11]; 1.02 (inactive) and 1.16 (inactive) in [12]; -0.0859 (inactive) and -0.903 (inactive) in test [13]; -0.596 (inactive) and 0.158 (inactive) in [14].

Regarding `C=CCN(C(=O)C(c1cccs1)N(C(=O)/C=C\C(=O)O)c1c(Cl)cccc1CO)C(C)(C)C` (stereo not given), the composite z-score in [1] is 0.28 and -0.668; in test [2], -1.4 and -1.02; in test [3] it was -0.513 and -0.619; in test [4] it was -2.69 and -1.15; in test [5], -1.48 and -1.81; in test [6] it was -2.01 and -2.33. Further, the composite z-score in the test with Lefty1 is -1.96 and -2.54; in test [8] it was -0.543 and -1; in test [10], -1.15 and -1.26; in [15], -1.61 and -1.09; in test [16], -0.341 and -0.164; in the test with Torsin-1A (Homo sapiens) [17], -3.44 and -4.12. Besides, the composite z-score was -3.15 and -2.91 with Torsin-1A (Homo sapiens) [18]; -1.98 and -2.58 in [19]. The z-score in [7] is 0.674 and 0.368; in test [9], -0.242 (inactive) and -0.42 (inactive); in test [11], 0.389 (inactive) and 0.124 (inactive); in test [12] it was 0.933 (inactive) and 1.26 (inactive); in [13] it was 0.325 (inactive) and 0.471 (inactive); in [14], -0.386 (inactive) and -0.514 (inactive).
